Screens (PubChem)
RGS8-Gao: human RGS8-Galphao interaction regulation | P09471 | multiplexed bead flow cytometry, RGS8-Galphao binding; actives lie on both sides | response (percent of control binding), % at 10 µM | 0.34% of 220,000 active | AID 1423; in the data active = response below about 60% or above about 140%; inactive = in between;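 note: Galphao activated as the GDP aluminium fluoride complex binding bead-coupled RGS8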
Target sequence (P09471 whole entry, looked up): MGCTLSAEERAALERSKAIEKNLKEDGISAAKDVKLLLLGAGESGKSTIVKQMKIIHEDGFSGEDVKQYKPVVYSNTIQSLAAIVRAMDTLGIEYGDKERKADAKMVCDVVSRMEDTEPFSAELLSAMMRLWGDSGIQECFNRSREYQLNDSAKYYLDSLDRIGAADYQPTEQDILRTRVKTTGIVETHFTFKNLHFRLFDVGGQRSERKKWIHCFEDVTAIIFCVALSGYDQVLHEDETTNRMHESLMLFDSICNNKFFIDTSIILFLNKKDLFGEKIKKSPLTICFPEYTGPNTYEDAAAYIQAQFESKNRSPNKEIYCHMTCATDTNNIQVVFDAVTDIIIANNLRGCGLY
RGS16-Gao HTS: modulates binding between human RGS16 and Galphao. O15492+P09471. bead-based flow cytometry RGS16-Galphao binding, fluorescence; actives lie on both sides. binding response (% of control), % at 10 µM. 0.38% of 220,000 active;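 note: Galphao activated by GDP with aluminum fluoride before binding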
GSH bead fluor: compound fluoresces at 488/530 nm on GSH beads; fluorescence (KMESF) at 10 µM; GSH beads flow cytometry, compound fluorescence 488/530 nm; hits give high values; 0.25% of 190,000 active; in the data active = fluorescence above about 89;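 note: glutathione beads carrying GST-tagged Bcl family fusion proteins plus one bare bead set; values are compound well signal with DMSO vehicle wells as background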
Avidin fluor: compound fluoresces at 488/530 nm on avidin beads. compound fluorescence 488/530 nm, flow cytometry; hits give high values. fluorescence (KMESF) at 10 µM. 0.38% of 220,000 active; in the data active = fluorescence above about 47
RGS7-Gao reg: modulates binding of RGS7 to human Galphao. P09471. Multiplexed bead flow cytometry; actives lie on both sides. binding response (% of control), % at 10 µM. 0.35% of 220,000 active. AID 1439; in the data active = binding response below about 49% or above about 150%; inconclusive = no clear call, values can overlap the other calls; inactive = in between;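 note: fluorescent Galphao held in activated GDP-AlF4 state binding bead-coupled RGS7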
RGS4-Gao reg: modulates binding of RGS4 to human Galphao; Multiplexed bead flow cytometry; actives lie on both sides; binding response (% of control), % at 10 µM; 0.33% of 220,000 active; AID 1415; in the data active = binding response below about 49% or above about 150%; inactive = in between;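 note: fluorescent Galphao activated with aluminum fluoride binding bead-coupled RGS4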
RGS4-Gao HTS: RGS4-Galphao interaction regulator (human) | shares compounds with RGS16-Gao HTS | multiplexed bead flow cytometry, RGS–Galpha-o binding | RGS4–Galpha-o binding response, % at 10 µM | 99% of 1,600 active | AID 1504;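 note: fluorescently labeled Galpha-o bound to GDP with aluminium fluoride binding biotinylated RGS beads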
Avidin counter: biotin-avidin bead binding disruption counter-screen. AID 1783. inhibition, % at 10 µM. 1,700 tested, under 10 active. shares compounds with RGS16-Gao HTS. streptavidin beads, fluorescein-biotin binding, flow cytometry;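 active = inhibition above 50%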;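 note: median green fluorescence of gated singlet beads compared with DMSO control wells; 0% = DMSO wells and 100% = complete loss of bead fluorescence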
RGS8-Gao single: confirmation of regulators of human RGS8-Galphao interaction | shares compounds with RGS16-Gao HTS | bead-based flow cytometry RGS8-Galphao binding, fluorescence; actives lie on both sides | binding response (% of control), % at 10 µM | 3% of 1,700 active | AID 1836; in the data active = binding response below about 72% or above about 130%; inactive = in between;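 note: Galphao activated as GDP AlF4 complex before binding bead RGS8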
RGS7-Gao single: RGS7-Galphao interaction regulation, single point confirmation. shares compounds with RGS16-Gao HTS. bead-based flow cytometry RGS7-Galphao binding; actives lie on both sides. response (percent of control binding), % at 10 µM. 7.8% of 1,700 active. AID 1837; in the data active = response below about 75% or above about 130%; inactive = in between;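 note: fluorescent Galphao activated with GDP and aluminum fluoride binding bead-coupled RGS7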
RGS16-Gao conf: RGS16-Galphao interaction regulation, single point confirmation. shares compounds with RGS16-Gao HTS. response (% of control binding), % at 10 µM. AID 1838. 4% of 1,700 active. bead-based flow cytometry, RGS16-Galphao binding; actives lie on both sides; in the data active = response below about 74% or above about 130%; inactive = in between;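 note: Galphao activated as the GDP aluminium fluoride complex binding bead-coupled RGS16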
RGS4-Gao single: RGS4-Galphao interaction regulation, single point confirmation; shares compounds with RGS16-Gao HTS; RGS4-Galphao binding, multiplexed bead flow cytometry; actives lie on both sides; binding response (% of control), % at 10 µM; 4% of 1,700 active; AID 1840; in the data active = binding response below about 74% or above about 130%; inactive = in between
RGS19-Gao single: confirmation of regulators of human RGS19-Galphao interaction; shares compounds with RGS16-Gao HTS; bead-based flow cytometry RGS19-Galphao binding; actives lie on both sides; response (percent of control binding), % at 10 µM; 5% of 1,700 active; AID 1841; in the data active = response below about 50% or above about 160%; inactive = in between;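 note: 100% = no compound control and 0% = blank background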
Target sequence (P09471 whole entry, looked up): as above
Target sequence (P49795 whole entry, looked up): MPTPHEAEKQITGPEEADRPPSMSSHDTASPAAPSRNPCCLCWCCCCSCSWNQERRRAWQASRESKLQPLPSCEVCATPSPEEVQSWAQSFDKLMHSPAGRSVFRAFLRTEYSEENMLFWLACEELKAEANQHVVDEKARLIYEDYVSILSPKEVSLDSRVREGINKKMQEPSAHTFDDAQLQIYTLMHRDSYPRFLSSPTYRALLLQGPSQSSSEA
Numbers without * were called inactive; [ ] = dose if it differs, or a comment. Most compounds without a hit are left out; they make up all but 1.2% or so of the library. Unless noted, the rule behind the calls is not given here.

For Cc1cc(C)c(C#N)c(SCC(=O)Nc2ccccc2C)n1 the results were RGS8-Gao 96, RGS16-Gao HTS 29, GSH bead fluor 26, Avidin fluor 5, RGS7-Gao reg 102 and RGS4-Gao reg 101.
CCC(CC)NC(=O)c1cccc([N+](=O)[O-])c1C was read as RGS8-Gao 138, RGS16-Gao HTS 237*[activator], GSH bead fluor 10, Avidin fluor 5, RGS7-Gao reg 113, RGS4-Gao reg 116, RGS4-Gao HTS 116*, Avidin counter 0, RGS8-Gao single 101, RGS7-Gao single 100, RGS16-Gao conf 99, RGS4-Gao single 98 and RGS19-Gao single 99.
For O=c1cc(C(F)(F)C(F)F)oc2ccccc12 the results were GSH bead fluor 39, Avidin counter 1, RGS8-Gao single 97, RGS7-Gao single 96, RGS16-Gao conf 97, RGS4-Gao single 98 and RGS19-Gao single 107.
For Cc1c(C(=O)NC(C)CCc2ccccc2)cccc1[N+](=O)[O-] (stereo unspecified) the results were RGS8-Gao 106, RGS16-Gao HTS 113, GSH bead fluor 7, Avidin fluor 19, RGS7-Gao reg 104 and RGS4-Gao reg 106.
For Cc1sc2ncnc(NCc3ccccc3)c2c1C the results were RGS8-Gao 100, RGS16-Gao HTS 94, GSH bead fluor 25, Avidin fluor 12, RGS7-Gao reg 100 and RGS4-Gao reg 94.
Screening CC(C)(C)c1ccc(C(=O)NNc2cc(N3CCCCC3)nc(N3CCCCC3)n2)cc1 returned RGS8-Gao 173*[activator], RGS16-Gao HTS 560*[activator], GSH bead fluor 119*, Avidin fluor 175*, RGS7-Gao reg 643*[activator], RGS4-Gao reg 842*[activator], Avidin counter 1, RGS8-Gao single 105, RGS7-Gao single 113, RGS16-Gao conf 104, RGS4-Gao single 108 and RGS19-Gao single 100.
For COC(=O)c1ccc(NC(=O)C2CCN(C(=O)c3cc(OC)c(OC)c(OC)c3)CC2)cc1 the results were GSH bead fluor 35, RGS7-Gao reg 137, RGS4-Gao reg 276*[activator], Avidin counter -2, RGS8-Gao single 103, RGS7-Gao single 106, RGS16-Gao conf 103, RGS4-Gao single 100 and RGS19-Gao single 107.
For COc1ccc(NC(=O)Nc2cc(C)ccc2OC(F)F)c(OC)c1 the results were GSH bead fluor 33, Avidin counter 0, RGS8-Gao single 81, RGS7-Gao single 72*, RGS16-Gao conf 80, RGS4-Gao single 78 and RGS19-Gao single 71.
Screening COc1ccc(-c2c(C(F)(F)F)nn(C)c2NC(=O)CSCC(=O)O)cc1 returned RGS8-Gao 99, RGS16-Gao HTS 95, Avidin fluor 7, RGS7-Gao reg inconclusive and RGS4-Gao reg 99.
For Cn1c(C2=C(O)CN(Cc3ccccc3)C2=N)nc2ccccc21 the results were RGS8-Gao 102, RGS16-Gao HTS 103, Avidin fluor 7, RGS7-Gao reg inconclusive and RGS4-Gao reg 103.
Screening CCCC(=O)Nc1cccc(NC(=O)c2cccc([N+](=O)[O-])c2C)c1 returned RGS8-Gao 121, RGS16-Gao HTS 205*[activator], GSH bead fluor 10, Avidin fluor 16, RGS7-Gao reg 109, RGS4-Gao reg 110, RGS4-Gao HTS 110*, Avidin counter -1, RGS8-Gao single 96, RGS7-Gao single 95, RGS16-Gao conf 93, RGS4-Gao single 94 and RGS19-Gao single 85.
`O=C(Cn1[nH]c(=O)c2ccccc2c1=O)NNC(=O)c1ccccc1` gave RGS8-Gao 101, RGS16-Gao HTS 101, GSH bead fluor 10, Avidin fluor 22, RGS7-Gao reg 101 and RGS4-Gao reg 106.
Screening O=C(NNc1cc(Br)c(O)c(Br)c1)c1ccccc1 returned RGS8-Gao 99, RGS16-Gao HTS 98, GSH bead fluor 18, Avidin fluor 7, RGS7-Gao reg 95 and RGS4-Gao reg 99.
For Cc1nc(N2CCCCC2)c(C#N)c(C)c1[N+](=O)[O-] the results were RGS8-Gao 105, RGS16-Gao HTS 133, GSH bead fluor 25, Avidin fluor 16, RGS7-Gao reg 148, RGS4-Gao reg 156*[activator], Avidin counter 0, RGS8-Gao single 102, RGS7-Gao single 97, RGS16-Gao conf 101, RGS4-Gao single 96 and RGS19-Gao single 103.
`Cc1ccc(-n2c3c(c(=O)[nH]c2=O)C(NS(=O)(=O)c2ccc(C)cc2)(C(F)(F)F)C(=O)N3)cc1` (stereo unspecified) gave RGS8-Gao 102, RGS16-Gao HTS 103, GSH bead fluor 15, Avidin fluor 17, RGS7-Gao reg 101 and RGS4-Gao reg 100.
`CCOC(=O)CN1C(=O)S/C(=C/c2ccc3c(c2)n(C)c(=O)n3C)C1=O` gave RGS8-Gao 84, RGS16-Gao HTS 23*, GSH bead fluor 9, Avidin fluor 4, RGS7-Gao reg 84, RGS4-Gao reg 85, RGS4-Gao HTS 85*, Avidin counter -2, RGS8-Gao single 101, RGS7-Gao single 97, RGS16-Gao conf 99, RGS4-Gao single 98 and RGS19-Gao single 114.
